From ChEMBL document CHEMBL4513135, “CO-ADD screening of IQOG CSIS (Spain) compounds”
Potency and affinity values are given separately.

What follows are compounds tested on Staphylococcus aureus. Settings: Concentration 32 ug.mL-1; ASSAY_TEST Inhibition of Bacterial Growth; detection method Absorption (OD600); MEDIA CAMHB; plate type 384well; NBS; CORNING #3640; time 18 hr.

Point of comparison: `Cc1ccc(C2c3c(nc4c(c3N)CCCC4)Oc3ccc4ccccc4c32)cc1` (stereo not given), Inhibition 10.92%. Against it:
- C#CCNC(=O)c1cc2cc(OCCCC3CCN(Cc4ccccc4)CC3)ccc2[nH]1 — higher, 18.56%
- COc1cccc(C2C(C#N)=C(N)Oc3[nH]nc(C)c32)c1 (stereo not given) — lower, 6.27%
- CC1CN(C)c2c(C#N)c(-c3ccccc3)c(C#N)c(=N)n21 (stereo not given) — higher, 26.27%
- N#Cc1cc(Br)cc(Br)c1N — lower, 3.71%
- N#Cc1cc(C#N)c(NCCCCC2CCN(Cc3ccccc3)CC2)nc1N — higher, 36.38%
- N#Cc1cc(C#N)c(NCCC2CCN(Cc3ccccc3)CC2)nc1N — higher, 49.11%
- O=C(N/N=C/c1ccc([N+](=O)[O-])cc1)c1cc2ccccc2[nH]1 — higher, 11.24%
- N#Cc1cc(C#N)c(N2CCC(Cc3ccccc3)CC2)nc1N — lower, -2.68%
- CNC(=O)c1c(Cl)c2cc(OCc3ccccc3)ccc2n1C — higher, 21.87%
- N#Cc1cc(C#N)c(Cl)nc1N — higher, 11.29%
- Nc1n[nH]c2c1C(c1ccccc1)CC(=O)N2 (stereo not given) — higher, 40.09%
- C#CCNc1cccc(F)n1 — higher, 34.2%
- OCc1c(-c2ccc(Br)cc2)nc2ccccn12 — lower, 6.46%
- COc1nc2ccccc2cc1C=O — higher, 17.37%
- Cc1ccc(C(O)SNNc2nc(C)nc3c2c(C)nn3-c2ccccc2)cc1 (stereo not given) — lower, 4.03%
- O=C(N/N=C/Cc1ccccc1)c1cc2ccccc2[nH]1 — lower, 10.17%
- CC1Cc2ccccc2N1/N=C/c1ccccc1 (stereo not given) — lower, -5.3%
- O=C(O)c1cc2ccccc2[nH]1 [INDOLE-2-CARBOXYLIC ACID] — lower, 5.6%
- O=C(NN=Cc1c[nH]c2ccccc12)c1cccc2ccccc12 — higher, 15.12%
- O=C(NNCc1c[nH]c2ccccc12)c1cccc2ccccc12 — lower, -2.49%
- Cc1ccccc1-c1c(C=N)c(N)nc2c1S(=O)(=O)OC2(C)C — higher, 11.29%
- Cn1c(C(=O)O)cc2ccccc21 — lower, 7.02%
- CC(=O)NCCc1ccccc1 — higher, 12.71%
- CCOc1nc(N)c(C#N)cc1C#N.Cl — lower, -3.52%
- CC1=C(C(=O)O[C@@H]2C[C@@]3(C)CC[C@H]2C3(C)C)C(c2ccccc2)C(C#N)=C(N)O1 (stereo not given in full) — lower, -12.42%
- COc1ccc(C2c3c(ccc4ccccc34)OC(=NBr)C2(Br)C#N)cc1 (stereo not given) — higher, 37.33%
- CC(=O)Nc1n[nH]c2nc(N)c(C#N)c(-c3ccccc3)c12 — higher, 38.27%
- N#Cc1cc2c(N)n[nH]c2nc1N — higher, 14.97%
- COc1nc2nc3c(c(N)c2cc1C#N)CCCC3.Cl — lower, 7.17%
- CCOc1nc2nc3c(c(N)c2cc1C#N)CCCC3 — lower, -2.29%
- C#CCN(C)c1nc(Sc2ccccc2)c(C#N)c(-c2ccccc2)c1C#N — lower, 6.49%
- COc1nc2nc3c(c(N)c2cc1C#N)CN(Cc1ccccc1)CC3 — lower, 9.36%
- CC(C)NNC(=O)Cc1c[nH]c2ccccc12 — higher, 11.42%
- COc1ccc(C2c3c(nc4c(c3N)CCCC4)Oc3ccc4ccccc4c32)cc1 (stereo not given) — higher, 18.52%
- N#Cc1cccnc1N — higher, 27.07%
- Cn1ccnc1C1c2ccc3ccccc3c2Oc2nc3c(c(N)c21)CCCCC3 (stereo not given) — higher, 17.85%
- Cl.ClCCCCCN1CCCCC1 — lower, 7.58%
- O=C1OC(c2ccccc2)=NC1=Cc1ccc(Cl)cc1 — higher, 14.11%
- Cl.OCC1CCN(Cc2ccccc2)CC1 — higher, 26.15%
